DAX1 inh-1 – DAX1 (NR0B1) inhibitors, primary screen, cell-based, HEK293, Gal4-DAX1, luciferase luminescence; 0.99% of 340,000 active; inhibition, % at 6.75 µM; HEK293 Gal4-DAX1 luciferase reporter; Nuclear receptor subfamily 0 group B member 1 (Homo sapiens), P51843; AID 504766, 2011;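 active = inhibition above the mean over all tested compounds plus 3 SD, cut at about 4.2% in these data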;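 note: inhibition shows as a rise in luminescence from relieved DAX1 repression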
AHR act – AHR activators, primary screen, cell-based, luminescence, luciferase reporter, human; Aryl hydrocarbon receptor (Homo sapiens), P35869; AHR-responsive luciferase reporter cells; activation, % at 5 µM; 2.5% of 320,000 active; AID 2796, 2010; in the data active = activation above about 47%
Target sequence (P35869 whole entry, looked up): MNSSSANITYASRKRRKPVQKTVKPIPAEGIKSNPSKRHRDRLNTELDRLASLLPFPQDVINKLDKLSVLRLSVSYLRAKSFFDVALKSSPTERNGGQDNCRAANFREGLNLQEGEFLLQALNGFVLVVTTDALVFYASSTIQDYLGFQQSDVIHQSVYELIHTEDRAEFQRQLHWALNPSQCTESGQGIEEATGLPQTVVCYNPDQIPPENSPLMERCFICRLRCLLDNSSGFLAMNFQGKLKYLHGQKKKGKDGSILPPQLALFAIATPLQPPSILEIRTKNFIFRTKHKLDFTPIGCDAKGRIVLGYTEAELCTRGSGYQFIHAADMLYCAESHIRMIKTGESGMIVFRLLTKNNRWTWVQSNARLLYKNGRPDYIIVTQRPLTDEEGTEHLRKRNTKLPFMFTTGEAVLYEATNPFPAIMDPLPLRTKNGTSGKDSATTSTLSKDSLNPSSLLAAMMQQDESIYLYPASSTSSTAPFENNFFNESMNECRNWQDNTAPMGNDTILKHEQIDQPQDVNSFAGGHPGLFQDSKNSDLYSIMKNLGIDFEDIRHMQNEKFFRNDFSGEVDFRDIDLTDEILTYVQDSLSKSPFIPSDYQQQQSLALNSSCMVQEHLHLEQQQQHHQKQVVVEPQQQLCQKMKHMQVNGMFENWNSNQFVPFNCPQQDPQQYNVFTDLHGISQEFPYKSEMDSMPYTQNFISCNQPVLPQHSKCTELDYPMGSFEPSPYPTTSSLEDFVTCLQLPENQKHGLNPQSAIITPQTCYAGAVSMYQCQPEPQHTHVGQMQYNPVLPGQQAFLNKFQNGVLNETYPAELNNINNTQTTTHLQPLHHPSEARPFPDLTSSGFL
DAX1 inh-2 – DAX1 (NR0B1) inhibitors on StAR promoter, primary screen, cell-based, luminescence, SF-1 (NR5A1), full-length DAX-1; HEK293T StAR-luciferase reporter, SF-1/DAX-1 repression relief; inhibition, % at 6.8 µM; 1.1% of 370,000 active;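 active = inhibition above the mean over all tested compounds plus 3 SD, cut at about 3.6% in these data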;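 note: higher inhibition means more luminescence from relief of DAX-1 repression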
hcDAF12 agonist – H. contortus DAF-12 nuclear receptor activators, primary screen, cell-based, luminescence, HEK293, lit1-tk-luc reporter; HEK293 hcDAF-12 lit1-tk-luc reporter; 0% DMSO, 100% Δ7-dafachronic acid; activation, % at 6.8 µM; 1.4% of 370,000 active;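 active = activation above the mean of all tested compounds plus 3 SD, cut at about 5.5% in these data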
hgDAF-12 ag – H. glycines DAF-12 receptor agonists, primary screen, cell-based, luminescence, HEK293, GAL4 fusion, UAS-luciferase. HEK293 GAL4-hgDAF12 UAS-luciferase reporter, agonist luminescence; normalized to butyrate control. activation, % at 6.8 µM. 1.8% of 370,000 active. AID 687014, 2013;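 active = activation above a cutoff set at the mean of all screened compounds plus 3 SD, cut at about 10% in these data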
ssDAF-12 act – S. stercoralis DAF-12 nuclear receptor activators, primary screen, cell-based, luminescence, HEK293, GRIP1 co-expression, lit1-tk-luc | HEK293 ssDAF-12/GRIP1 lit1-tk-luc reporter; % of 3 µM dafachronic acid response | Nuclear hormone receptor DAF-12 (Strongyloides stercoralis) | activation, % at 6.8 µM | 1% of 370,000 active;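 active = activation above the mean over all tested compounds plus 3 SD, cut at about 0.9% in these data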
LXRb hcDAF ctr – LXR agonists, Gal4 luciferase reporter, confirmation, counter-screen for hcDAF-12 agonist project, cell-based, luminescence, HEK293, H. contortus campaign; shares compounds with hcDAF12 agonist; HEK293 Gal4-LXR tk-luc reporter, 24 h; normalized: DMSO 0%, positive control 100%; activation, % at 6.8 µM; 3,400 tested, under 10 active; AID 743027, 2013;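 active = mean percent activation of the reporter above a cutoff set as the average over tested compounds plus their standard deviation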
hcDAF12 ag – H. contortus DAF-12 receptor agonists, confirmation, cell-based, luminescence, HEK293, lit1-tk-luc, triplicate. HEK293 hcDAF-12 lit1-tk-luc reporter; % of Δ7-dafachronic acid response. shares compounds with hcDAF12 agonist. activation, % at 6.8 µM. 61% of 3,400 active;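 active = mean activation across triplicate tests above the threshold derived from the earlier primary screen, cut at about 5.5% in these data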
A number is an active result; . = inactive; / = no result shown. Compounds with a hit are over-represented: about 5.7% of the library has one in this group of screens.

SMILES	DAX1 inh-1	AHR act	DAX1 inh-2	hcDAF12 agonist	hgDAF-12 ag	ssDAF-12 act	LXRb hcDAF ctr	hcDAF12 ag
CCN1CCN(C(=O)c2cc3c(-c4ccc(Cl)cc4)nn(C)c3s2)CC1	4.5	63.5	.	7.6	.	1.2	.	6.6
CCOC(=O)c1c(C)[nH]c(C2=NNC(=Nc3ccccc3)SC2)c1C	.	/	.	.	.	.	/	/
Fc1ccc2cc(-c3cccnc3)ncc2c1	.	.	.	.	.	.	/	/
O=C(Nc1cccc2cccnc12)c1ccc(Cl)cc1	.	/	.	6.7	.	1.2	.	7.6
C/C(=N\Nc1nc2ccccc2s1)c1cccs1	.	58	.	18	12	1.4	.	23
CCC(=O)NCc1nc2ccccc2n1Cc1ccccc1F	.	.	.	.	.	.	/	/
Cc1ccc(-c2nc3n(n2)Cc2ccccc2-3)cc1	.	.	.	15.8	.	2.4	.	19.9
O=C1c2ccccc2S(=O)(=O)c2cc(N3CCOCC3)ccc21	.	.	.	6.6	.	.	.	.
COc1ccccc1N1C(=O)C2C3C=CC(C3)C2(C)C1=O (configuration not stated)	.	.	.	.	.	.	/	/
Clc1ncccc1-c1nnn(-c2ccccc2)n1	.	.	.	6.8	13.1	.	.	7.0
N#C/C(=C/c1ccc(N2CCOCC2)o1)c1nc2ccccc2[nH]1	.	.	.	6.8	.	.	.	8.1
Oc1cccc(Nc2nc(O)c(/C=C3\C=Nc4ccccc43)s2)c1	.	.	.	6.8	.	.	.	7.0
CC(C)(C)OC(=O)N1CCC[C@H]1C(=O)NCc1ccc(F)cc1F	/	/	.	.	.	.	/	/
COc1ccc(NS(=O)(=O)NC(=O)c2c(C)n(C)c3ccccc23)cc1	.	.	.	7.3	.	.	.	.
O=C(Nc1ccnc(-c2ccncc2)n1)c1ccccc1Cl	.	.	.	.	.	.	/	/
CN(C)CCCN(C(=O)c1sc2ccccc2c1Cl)c1nc2ccc(F)cc2s1	.	.	.	7.6	.	.	.	8.0
C/C=C(\C)C(=O)NCCN1C2=NC[C@H](C)N2C[C@@H]1Cc1ccc(OC)cc1	.	.	.	.	.	.	/	/
CCC(Oc1ccccc1)C(=O)NC1CCSC1=O (configuration not stated)	.	.	.	.	.	.	/	/
COc1ccc(-c2ccc(N3C(c4ccsc4)=Cc4ccc(F)cc4C3c3c[nH]c4ccccc34)cc2)cc1 (configuration not stated)	/	/	.	8.5	.	1.5	.	6.9
Cc1nc(C(F)(F)F)ccc1C(=O)N1CCC1(C)C(=O)NS(=O)(=O)c1ccc(C(C)(C)C)cc1 (configuration not stated)	/	/	.	.	.	.	/	/
COCCCN1C(=O)c2ccc(C(=O)Nc3ccc(C)cc3C)cc2C1=O	.	.	.	.	.	.	/	/
COc1cccc(CNc2nc3cc(-c4ccc(F)cc4)sc3c(=O)n2C)c1	/	/	.	.	.	.	/	/
Cc1noc(/C=C/N(C)C)c1S(=O)(=O)N1CCc2ccccc21	.	.	.	7.4	.	.	.	5.7
CCCC(=O)n1nc(-c2ccco2)nc1SCc1ccccc1	.	.	/	/	/	/	/	/
Cc1ccc(C(=O)/C=C/c2c[nH]c3ccccc23)cc1	.	52	.	8.6	.	.	.	.
SMILES	DAX1 inh-1	AHR act	DAX1 inh-2	hcDAF12 agonist	hgDAF-12 ag	ssDAF-12 act	LXRb hcDAF ctr	hcDAF12 ag
O=C(O)CC/C(=C\c1cc([N+](=O)[O-])ccc1Cl)c1nc2ccccc2s1	.	.	.	8.8	.	.	.	7.9
COc1cc(O)c2c(=O)c(-c3ccc(O[C@@H]4O[C@H](CO)[C@@H](O)[C@H](O)[C@H]4O)cc3)coc2c1	.	/	.	7.2	12	.	.	.
Cc1ccc(S(=O)(=O)CCC(=O)N2CCc3ccccc32)cc1	.	.	.	6.8	.	.	.	.
Cc1ccc(C(=O)Nc2cccc3cccnc23)cc1C	.	.	.	9.7	.	.	.	8.8
CC(=O)Nc1nc2c(s1)CCc1ccccc1-2	.	.	.	.	.	.	/	/
COCc1cc(C)nc(SCC(=O)Nc2nc(C)cs2)c1C#N	.	.	.	9.7	.	.	.	6.3
COc1ccc(CCNC(=O)CCc2ccc(S(=O)(=O)NC(C)C)cc2)cc1OC	.	.	.	.	.	.	/	/
COc1ccccc1C(=O)NNC(=S)Nc1ccccc1	.	/	.	11	.	.	.	9.0
CCOc1ccc(N2C(=O)CC(Sc3nnnn3-c3ccccc3)C2=O)cc1 (configuration not stated)	.	/	.	.	.	.	/	/
N=c1oc2ccccc2cc1-c1nc2ccccc2c(=O)[nH]1	.	.	.	8.3	.	.	.	.
COC(=O)N/N=C(\CCC(=O)O)c1cccs1	.	.	.	.	.	.	/	/
CCCC(=O)Nc1nc2ccc3nc(C)sc3c2s1	.	.	.	.	.	.	/	/
COc1ccc(OC)c(C2CC(=O)N3CN(c4ccccc4F)CSC3=C2C#N)c1 (configuration not stated)	.	.	.	6.8	.	.	.	.
CN(C)CCNc1ccc2nnn3c4ccc(O)cc4c(=O)c1c23	.	/	.	.	.	.	/	/
CC(C)N(C(=O)[C@H]1C[C@H](CC(=O)NCCCN(C)C)C(=O)N2CCc3c([nH]c4cc(CCC(=O)N(C)C)ccc34)[C@]12C)C(C)C	.	/	.	.	.	.	/	/
Cc1ccc(/C=N/Nc2nc(N3CCOCC3)nc(N3CCOCC3)n2)o1	.	.	.	.	.	.	/	/
COc1ccc(Nc2nc(-c3sc(C)nc3C)cs2)c(OC)c1	.	.	.	.	.	.	/	/

From PubChem
